Experimental data as given in PubChem BioAssay (EPA / NIEHS).
Records with an inconclusive call do not appear. The source made the active and inactive calls. How the source made its calls: active means hit-call score of the fitted dose curve at least 0.9, where 1 is the maximum; inconclusive means response in the unintended direction; inactive means score below 0.9.

Key:
[1] = biological target: Sodium channel protein type 1 subunit alpha (Rattus norvegicus) (UniProt P04774); assay: NVS_IC_rNaCh_site2: NovaScreen (NVS) Ion Channel Assay for rat Sodium Channel, Site 2 (NaCh) (AID 2283322);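 further: hit means loss of radioligand binding signal relative to DMSO so AC50 marks displacement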
In short: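 Membranes: rat forebrain. Format: competitive radioligand displacement, filter separation, scintillation readout, 1 h exposure. Primary screen in duplicate at 25 uM; actives retested in concentration series.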

[2] = biological target: human Peripheral-type Benzodiazepine Receptor (PBR), TSPO (gene 706) (UniProt P30536); assay: NVS_MP_hPBR: NovaScreen (NVS) Membrane Protein Assay for human Peripheral-type Benzodiazepine Receptor (PBR) (AID 2283331);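 further: hits reduce radioligand binding relative to DMSO baseline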
human Peripheral-type Benzodiazepine Receptor (PBR), TSPO (gene 706), sequence (P30536 whole entry, looked up): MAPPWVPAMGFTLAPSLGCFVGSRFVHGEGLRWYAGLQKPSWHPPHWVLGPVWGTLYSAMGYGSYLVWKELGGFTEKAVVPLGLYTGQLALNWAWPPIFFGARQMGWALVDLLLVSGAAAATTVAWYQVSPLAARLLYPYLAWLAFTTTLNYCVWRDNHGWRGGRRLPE
In short: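 Human colonic cell membranes were incubated with test chemical for 1 hour; radioligand binding was measured by filter-based scintillation counting. Primary screen ran in duplicate at 25 uM, with actives followed in concentration series; loss of signal versus DMSO baseline.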

[3] = biological target: rat Peripheral-type Benzodiazepine Receptor (PBR), Tspo (gene 24230) (UniProt P16257); assay: NVS_MP_rPBR: NovaScreen (NVS) Membrane Protein Assay for rat Peripheral-type Benzodiazepine Receptor (PBR) (AID 2283335)
rat Peripheral-type Benzodiazepine Receptor (PBR), Tspo (gene 24230), sequence (P16257 whole entry, looked up): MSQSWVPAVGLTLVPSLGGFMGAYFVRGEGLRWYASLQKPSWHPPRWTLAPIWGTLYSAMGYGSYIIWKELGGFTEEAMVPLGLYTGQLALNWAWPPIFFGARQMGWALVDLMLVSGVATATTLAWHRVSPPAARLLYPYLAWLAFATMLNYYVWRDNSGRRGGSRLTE
In short: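 Radioligand displacement, rat kidney membrane prep, 1 h exposure, filter-based scintillation read; DMSO baseline, loss-of-signal scored. Primary screen at 25 uM in duplicate, actives followed up in concentration series.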

[4] = biological target: rat Thyrotropin Releasing Hormone Receptor (TRH), Trhr (gene 25570) (UniProt Q01717); assay: NVS_GPCR_rTRH: NovaScreen (NVS) G Protein-Coupled Receptor Assay for rat Thyrotropin Releasing Hormone Receptor (TRH) (AID 2283329);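 further: hit means lower bound tracer signal versus DMSO baseline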
rat Thyrotropin Releasing Hormone Receptor (TRH), Trhr (gene 25570), sequence (Q01717 whole entry, looked up): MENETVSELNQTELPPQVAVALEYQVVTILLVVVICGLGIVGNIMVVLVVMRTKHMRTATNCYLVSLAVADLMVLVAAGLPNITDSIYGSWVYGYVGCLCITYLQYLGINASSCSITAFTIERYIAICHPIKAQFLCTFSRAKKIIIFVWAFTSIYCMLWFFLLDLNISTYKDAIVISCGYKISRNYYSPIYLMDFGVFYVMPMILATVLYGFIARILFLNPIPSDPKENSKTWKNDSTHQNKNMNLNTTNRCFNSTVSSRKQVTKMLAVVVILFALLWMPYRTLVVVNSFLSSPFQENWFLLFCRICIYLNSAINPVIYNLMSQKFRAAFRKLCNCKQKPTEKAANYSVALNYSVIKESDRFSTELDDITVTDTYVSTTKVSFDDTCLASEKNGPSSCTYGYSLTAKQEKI
In short: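 Rat forebrain membranes; radioligand displacement at TRH receptor by filter-based scintillation counting, read 4 h after dosing. Duplicate single-point screen at 25 uM, actives rerun in concentration series; loss of signal relative to DMSO.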

NCBI gene 24521 = assay: NVS_IC_rKATPCh: NovaScreen (NVS) Ion Channel Assay for rat Potassium Channel, ATP-Sensitive (KATPCh) (AID 2283319)
In short: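 Rat cortical membranes; radioligand binding at ATP-sensitive K channel site, filter-based scintillation counting 2 h after dosing. Single-point duplicate screen at 25 uM, hits rerun in concentration-response up to 50 uM; loss of signal versus DMSO.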

[5] = biological target: rat Gamma-Aminobutyric Acid Type A Receptor, Non-Selective (GABAR-NonSelective), Gabra1 (gene 29705) (UniProt P62813); assay: NVS_LGIC_rGABAR_NonSelective: NovaScreen (NVS) Ligand-Gated Ion Channel Assay for rat Gamma-Aminobutyric Acid Type A Receptor, Non-Selective (GABAR-NonSelective) (AID 2283326)
rat Gamma-Aminobutyric Acid Type A Receptor, Non-Selective (GABAR-NonSelective), Gabra1 (gene 29705), sequence (P62813 whole entry, looked up): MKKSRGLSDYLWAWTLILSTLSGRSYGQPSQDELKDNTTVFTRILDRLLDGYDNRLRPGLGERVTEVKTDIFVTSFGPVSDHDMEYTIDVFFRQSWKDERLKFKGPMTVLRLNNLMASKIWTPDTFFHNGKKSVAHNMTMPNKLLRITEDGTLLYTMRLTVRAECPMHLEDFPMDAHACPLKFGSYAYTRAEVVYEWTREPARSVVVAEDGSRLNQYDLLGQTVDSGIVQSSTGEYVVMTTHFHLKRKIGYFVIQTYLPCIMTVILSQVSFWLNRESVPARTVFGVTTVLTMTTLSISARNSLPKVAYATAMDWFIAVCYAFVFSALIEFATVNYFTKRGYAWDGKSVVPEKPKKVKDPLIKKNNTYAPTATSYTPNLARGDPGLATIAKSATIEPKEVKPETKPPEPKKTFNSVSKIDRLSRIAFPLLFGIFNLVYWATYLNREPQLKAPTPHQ
In short: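 Radioligand displacement on rat whole-brain extract, 1 h, filter scintillation readout; signal loss fitted versus DMSO. Primary screen in duplicate at 25 uM; hits (e.g. ≥30% inhibition) retested in concentration-response up to 50 uM.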

NCBI gene 100848466 = assay: NVS_NR_bPR: NovaScreen (NVS) Nuclear Receptor Binding Assay for bovine Progextron Receptor (PR) (AID 2283343);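 further: actives lower bound radioligand signal below DMSO meaning displacement of the label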
In short: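 Bovine uterine membrane preparation, cell-free; radioligand competitive displacement measured by scintillation counting 18 hours after dosing. Loss of signal versus DMSO baseline indicates binding; primary HTS single concentration 25 uM in duplicate, actives followed in concentration series.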

[6] = biological target: human Androgen Receptor (AR), AR (gene 367) (UniProt P10275); assay: NVS_NR_hAR: NovaScreen (NVS) Nuclear Receptor Binding Assay for human Androgen Receptor (AR) (AID 2283332)
human Androgen Receptor (AR), AR (gene 367), sequence (P10275 whole entry, looked up): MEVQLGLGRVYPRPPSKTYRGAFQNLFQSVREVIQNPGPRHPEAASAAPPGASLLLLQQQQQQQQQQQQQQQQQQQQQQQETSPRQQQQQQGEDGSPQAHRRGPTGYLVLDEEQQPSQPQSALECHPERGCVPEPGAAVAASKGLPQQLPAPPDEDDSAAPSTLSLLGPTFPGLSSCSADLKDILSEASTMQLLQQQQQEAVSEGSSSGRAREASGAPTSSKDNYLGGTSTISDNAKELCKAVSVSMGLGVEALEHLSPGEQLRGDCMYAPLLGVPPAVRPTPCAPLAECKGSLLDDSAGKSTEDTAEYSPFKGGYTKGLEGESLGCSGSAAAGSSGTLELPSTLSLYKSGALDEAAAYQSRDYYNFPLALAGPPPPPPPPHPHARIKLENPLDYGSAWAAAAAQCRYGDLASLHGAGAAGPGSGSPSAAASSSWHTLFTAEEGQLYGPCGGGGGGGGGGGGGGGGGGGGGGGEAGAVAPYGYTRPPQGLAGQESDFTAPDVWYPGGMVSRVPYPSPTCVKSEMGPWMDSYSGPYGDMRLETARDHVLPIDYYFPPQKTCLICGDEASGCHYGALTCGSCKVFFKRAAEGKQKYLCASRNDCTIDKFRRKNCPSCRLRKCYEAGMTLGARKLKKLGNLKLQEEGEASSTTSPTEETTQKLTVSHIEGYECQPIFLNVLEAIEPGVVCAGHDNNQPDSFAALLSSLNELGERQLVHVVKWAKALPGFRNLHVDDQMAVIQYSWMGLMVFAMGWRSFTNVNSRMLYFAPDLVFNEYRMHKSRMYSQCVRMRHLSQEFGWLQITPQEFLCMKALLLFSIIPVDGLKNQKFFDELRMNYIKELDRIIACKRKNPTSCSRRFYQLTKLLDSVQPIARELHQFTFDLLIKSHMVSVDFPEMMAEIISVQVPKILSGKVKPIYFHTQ
In short: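 Actives from a duplicate 25 uM single-point screen went on to concentration series. Read-out after 20 h was scintillation counting of displaced radioligand in LnCAP extract, with DMSO as baseline.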

[7] = NVS_IC_rCaBTZCHL: NovaScreen (NVS) Ion Channel Assay for Calcium Channel, Type L, Benzothiazepine Site (CaBTZCHL) (AID 2283337)
In short: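 Radioligand binding to the benzothiazepine site of L-type Ca channels in rat cortical membranes (cell-free), 1.5 h after dosing; filter-based scintillation counting. Loss of signal relative to DMSO baseline; primary single-concentration screen at 25 uM, actives then run in concentration series.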

[8] = biological target: rat Neonicotinoid receptor (NNR), Chrna7 (gene 25302) (UniProt Q05941); assay: NVS_LGIC_rNNR_BungSens: NovaScreen (NVS) Ligand-Gated Ion Channel Assay for rat Neonicotinoid receptor (NNR) (AID 2283315)
rat Neonicotinoid receptor (NNR), Chrna7 (gene 25302), sequence (Q05941 whole entry, looked up): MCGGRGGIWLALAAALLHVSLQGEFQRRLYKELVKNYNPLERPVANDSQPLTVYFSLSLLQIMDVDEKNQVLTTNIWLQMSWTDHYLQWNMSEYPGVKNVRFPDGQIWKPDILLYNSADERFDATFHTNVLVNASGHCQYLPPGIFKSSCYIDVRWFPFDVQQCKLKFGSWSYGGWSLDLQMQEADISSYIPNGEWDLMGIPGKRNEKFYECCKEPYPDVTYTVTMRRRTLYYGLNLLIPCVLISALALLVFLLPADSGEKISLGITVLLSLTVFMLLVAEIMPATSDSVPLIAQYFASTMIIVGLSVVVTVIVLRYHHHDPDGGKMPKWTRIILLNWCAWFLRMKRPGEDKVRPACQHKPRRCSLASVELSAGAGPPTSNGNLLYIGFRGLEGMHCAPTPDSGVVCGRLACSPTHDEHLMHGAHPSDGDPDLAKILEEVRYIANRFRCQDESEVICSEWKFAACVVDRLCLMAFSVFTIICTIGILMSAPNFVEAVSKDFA
In short: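 Radioligand displacement binding on rat cortical membranes, 2.5 h incubation, filtration and scintillation counting. Loss of specific binding fitted relative to DMSO.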

[9] = NVS_IC_rCaDHPRCh_L: NovaScreen (NVS) Ion Channel Assay for rat Calcium Channel, Type L, Dihydropyridine Site (CaDHPRCh_L) (AID 2283320)
In short: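 Radioligand binding to dihydropyridine site on rat cortical membranes, filter-based scintillation counting, 1 h after dosing. Screened in duplicate at 25 uM; actives rerun in concentration-response up to 50 uM. Loss of signal versus DMSO baseline.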

[10] = system: guinea pig Histamine Receptor (H2), gene 100729734; assay: NVS_GPCR_gH2: NovaScreen (NVS) G Protein-Coupled Receptor Assay for guinea pig Histamine Receptor (H2) (AID 2283342)
In short: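 Radioligand displacement on guinea pig striatal membranes, 1 h after dosing, filter-based scintillation counting; loss of signal versus DMSO. Single-point screen at 25 uM in duplicate, then concentration-response up to 50 uM.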

[11] = biological target: bovine Estrogen Receptor (ER), ESR1 (gene 407238) (UniProt P49884); assay: NVS_NR_bER: NovaScreen (NVS) Nuclear Receptor Binding Assay for bovine Estrogen Receptor (ER) (AID 2283345);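 further: actives lower the bound radioligand count which means they displace the ER ligand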
bovine Estrogen Receptor (ER), ESR1 (gene 407238), sequence (P49884 whole entry, looked up): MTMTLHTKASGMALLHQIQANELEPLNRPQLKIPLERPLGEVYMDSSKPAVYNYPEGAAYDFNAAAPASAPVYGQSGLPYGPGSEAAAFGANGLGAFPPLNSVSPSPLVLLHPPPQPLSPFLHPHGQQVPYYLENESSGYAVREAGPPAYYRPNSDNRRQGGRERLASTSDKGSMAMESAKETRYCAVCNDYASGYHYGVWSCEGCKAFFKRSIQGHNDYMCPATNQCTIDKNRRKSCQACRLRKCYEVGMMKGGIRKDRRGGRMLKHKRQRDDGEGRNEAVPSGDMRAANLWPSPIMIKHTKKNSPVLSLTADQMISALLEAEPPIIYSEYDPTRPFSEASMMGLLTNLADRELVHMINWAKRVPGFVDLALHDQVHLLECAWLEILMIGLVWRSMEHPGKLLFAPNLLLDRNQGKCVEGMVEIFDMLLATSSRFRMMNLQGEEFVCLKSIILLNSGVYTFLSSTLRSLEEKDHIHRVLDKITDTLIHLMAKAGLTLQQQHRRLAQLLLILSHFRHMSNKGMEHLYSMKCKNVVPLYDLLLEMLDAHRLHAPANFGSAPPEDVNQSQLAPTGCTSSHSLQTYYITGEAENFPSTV
In short: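 Cell-free radioligand binding with bovine uterine membrane extracts, read 18 hours after dosing by scintillation counting. Loss of signal versus DMSO baseline indicates displacement. Primary screen run in duplicate at 25 uM, actives followed in concentration series.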

In the case of `CCCCCc1ccc(O)cc1`, the AC50 [1] is reported as 1.07 µM (active), the AC50 [2] is reported as 25 µM (active) and the outcome [3] is reported as “inactive”.
In the case of `CCCCCCC(C)(C)C(=O)O`, the outcome [4] is reported as “inactive”.
With `CCCCCCCCCCCCOS(=O)(=O)O` the outcome (NCBI gene 24521) was “inactive”, the AC50 [5] was 5.96 µM (active) and the AC50 (NCBI gene 100848466) was 25.5 µM (active).
With `CC(C)c1c(C(=O)Nc2ccccc2)c(-c2ccccc2)c(-c2ccc(F)cc2)n1CC[C@@H](O)C[C@@H](O)CC(=O)O` the AC50 [2] was 11.2 µM (active) and the AC50 [3] was 0.729 µM (active).
With `CCCCc1ccc2ccccc2c1S(=O)(=O)O` the outcome [4] was “inactive”.
With `O=C(NCc1ncc(C(F)(F)F)cc1Cl)c1c(Cl)cccc1Cl` the AC50 [2] was 0.00396 µM (active) and the AC50 [3] was 0.005 µM (active).
With `CN(Cc1cnc2nc(N)nc(N)c2n1)c1ccc(C(=O)N[C@@H](CCC(=O)O)C(=O)O)cc1` the outcome [1] was “inactive”, the outcome [2] was “inactive” and the outcome [6] was “inactive”.
In the case of `CCc1cccc(CC)c1N(COC)C(=O)CS(=O)(=O)O`, the outcome [1] is reported as “inactive”.
In the case of `C=CC(=O)OCCN(CC)CC`, the outcome [1] is reported as “inactive”.
With `CCCCCCCCCCCCCCCCCC[N+](C)(C)Cc1ccccc1` the outcome [1] was “inactive”, the outcome [2] was “inactive” and the AC50 [3] was 12.5 µM (active). For the same molecule, the outcome [7] was “inactive”.
For `CCCCC(CC)C(=O)OCCOCCOCCOCCOC(=O)C(CC)CCCC` (stereo not given), the AC50 [2] was 15.8 µM (active).
With `CCOC(=O)CN[C@@H](C(=O)N1CC[C@H]1C(=O)NCc1ccc(/C(N)=N/O)cc1)C1CCCCC1` the AC50 [1] was 0.00287 µM (active) and the AC50 [2] was 1.25 µM (active).
With `Cc1ccc(C)c(S(=O)(=O)O)c1` the AC50 [4] was 0.194 µM (active).
For `CC1CNCC(C)O1` (stereo not given), the AC50 [8] was 25 µM (active).
With `CCCCc1oc2ccccc2c1C(=O)c1cc(I)c(OCCN(CC)CC)c(I)c1` the AC50 [9] was 0.772 µM (active), the AC50 [1] was 1.67 µM (active) and the AC50 [2] was 5.22 µM (active). The AC50 [3] was 10.9 µM (active), the AC50 [7] was 1.81 µM (active) and the AC50 [10] was 9.85 µM (active).
With `COc1cc([N+](=O)[O-])ccc1N` the outcome [4] was “inactive”.
For `Cc1ccc(S(=O)(=O)O)cc1`, the AC50 [4] was 0.167 µM (active).
In the case of `NC(=NCCCCCCN=C(N)/N=C(\N)Nc1ccc(Cl)cc1)/N=C(\N)Nc1ccc(Cl)cc1`, the AC50 [8] is reported as 38.3 µM (active), the outcome [1] is reported as “inactive” and the AC50 [2] is reported as 10.3 µM (active). The AC50 [7] was 8.58 µM (active) and the outcome [11] was “inactive”.
In the case of `O=C(O)c1cccc(C(=O)O)n1`, the outcome [4] is reported as “inactive”.
